From PubChem
Wnt bcat act: activators of Wnt/beta-catenin signaling; Wnt/beta-catenin reporter cell assay, activator, plate reader; activation, % at 9.35 µM; actives 1.2% (n = 300,000); AID 743398; in the data active means activation above about 30%, passing the limit was not always enough; inconclusive means no clear call, values can overlap the other calls;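 further: 0% = neutral control wells and 100% = positive control wells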
miR-122 sensor: inhibitors of miR-122 in Huh7 cells; Huh7 miR-122 Renilla luciferase sensor, 48 h; neutral wells = 0, positive control = 100; activation (reporter increase), % at 12.5 µM; actives 0.3% (n = 340,000);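 active means mean replicate activation score at least 90 and every replicate individually at or above 90; inconclusive means only one of the two criteria met; inactive means neither criterion met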;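 further: higher luciferase means less miR-122 activity so hits act as miR-122 inhibitors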
esBAF inh: blocks esBAF chromatin remodeling in mouse ES cells; Bmi1-luciferase knock-in reporter, 24 h; 100% = twice the neutral-well signal; actives 2% (n = 350,000); reporter increase, % at 12.5 µM; AID 602393; in the data active means activation above about 40%; inconclusive means no clear call, values can overlap the other calls;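 further: 0% = median of the plate's neutral control wells and 100% = double that signal; a rise in the Bmi1 reporter signal indicates esBAF inhibition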
MITF TRPM1 HTS: increases MITF-driven TRPM1 promoter luciferase signal; SK-MEL-5 TRPM1-promoter luciferase, 24 h; % of positive control, neutral wells = 0; activation, % at 12.5 µM; actives 0.75% (n = 300,000);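 active means mean activation of at least 80% with every replicate also reaching 80%; inconclusive means mean reaches 80% but some replicate falls short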;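 further: 0% = neutral control wells and 100% = parthenolide positive control wells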
HIV Env fusion: inhibitors of HIV Env-mediated cell fusion; actives 1.1% (n = 360,000); AID 651610; inhibition, % at 12.3 µM; HeLa-JRFL Env/CEM21 cell fusion, luciferase;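 active means mean replicate inhibition score of at least 50 and every replicate individually at or above 50; inconclusive means only one of the two criteria met; inactive means mean below 50 and not all replicates reaching 50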;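 further: 0% = plate neutral controls and 100% = maraviroc near 300 nM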
* = called active by the depositor; [ ] = remark or other dose. A selection: hits, their analogues and other compounds. The true share with any hit is near 3.4%.

What do the screens show for `COc1ccccc1N1CCN(C(=O)CSc2ccccc2)CC1`?
miR-122 sensor: -1; esBAF inh: 49*; MITF TRPM1 HTS: 65

How did Cc1ccccc1OCC(=O)Nc1ccc2c(c1)OCCO2 do in these assays?
Wnt bcat act: 38*; MITF TRPM1 HTS: 125*; HIV Env fusion: -86

How did C[C@@H]1CN([C@@H](C)CO)C(=O)c2cc(NC(=O)C3CC3)ccc2O[C@@H]1CN(C)CC1CC1 do in these assays?
miR-122 sensor: 0[16.7 µM]; esBAF inh: 3; HIV Env fusion: -10[16.7 µM]

What do the screens show for `CC(OC(=O)c1ccco1)C(=O)Nc1ccc(Cl)cn1` (centres undefined)?
Wnt bcat act: -2; miR-122 sensor: -5; esBAF inh: -8; MITF TRPM1 HTS: -8; HIV Env fusion: -9

How did COCC#Cc1ccc2c(c1)O[C@@H](CN(C)C(=O)NC(C)C)[C@H](C)CN([C@@H](C)CO)S2(=O)=O do in these assays?
miR-122 sensor: -12[16.7 µM]; esBAF inh: 1; HIV Env fusion: 4[16.7 µM]

How did Cc1noc(C)c1S(=O)(=O)N(C)C[C@@H]1Oc2c(NC(=O)c3cnccn3)cccc2C(=O)N([C@@H](C)CO)C[C@@H]1C do in these assays?
miR-122 sensor: 166*[16.7 µM]; esBAF inh: -6; HIV Env fusion: 1[16.7 µM]

Results for CC(=O)Nc1ccc(C)c([N+](=O)[O-])c1 ?
Wnt bcat act: 1; miR-122 sensor: -13; esBAF inh: -10; MITF TRPM1 HTS: 0; HIV Env fusion: -6

What do the screens show for `CO[C@@H]1CN(C)C(=O)c2cc(NS(C)(=O)=O)ccc2OC[C@@H](C)N(C(=O)C2CCC2)C[C@H]1C`?
miR-122 sensor: -4[16.7 µM]; esBAF inh: 0; HIV Env fusion: 8[16.7 µM]

How did COCC#Cc1ccc2c(c1)O[C@H](CN(C)C(=O)Nc1ccccc1F)[C@H](C)CN([C@@H](C)CO)S2(=O)=O do in these assays?
miR-122 sensor: -6[16.7 µM]; esBAF inh: -5; HIV Env fusion: -30[16.7 µM]

What do the screens show for `CN1c2ccc(-c3cccc(F)c3)cc2[C@@H]2[C@@H](CCN2C(=O)c2ccc3c(c2)OCO3)[C@@H]1CO`?
miR-122 sensor: 13[16.7 µM]; esBAF inh: -2

What do the screens show for `O=S1(=O)N[C@H](Cc2ccccc2)COc2cccc(N3CCCC3)c21`?
Wnt bcat act: -2; HIV Env fusion: -21

What do the screens show for `O=C1[C@H](Cc2ccccc2)NCC=CC[C@H](c2ccc(Cl)cc2)N1Cc1ccc(Cl)cc1`?
Wnt bcat act: -4; miR-122 sensor: -14; esBAF inh: -11; MITF TRPM1 HTS: -4; HIV Env fusion: 110*

Results for CC(=O)N1[C@H](CNC(=O)C2CC2)[C@@H](c2ccc(-c3ccccc3)cc2)[C@@H]1CO ?
miR-122 sensor: 200*[16.7 µM]; esBAF inh: -25

Results for COc1cccc2c(=O)c3ccccc3oc12 ?
Wnt bcat act: 12; esBAF inh: 66*; MITF TRPM1 HTS: inconclusive; HIV Env fusion: -55

Results for CSc1ccccc1OCc1cc(C(=O)N2CCN(c3ccccc3)CC2C)no1 (centres undefined) ?
Wnt bcat act: 17; miR-122 sensor: 3; esBAF inh: 54*; MITF TRPM1 HTS: 44; HIV Env fusion: -72

What do the screens show for `CCCCCCCCN1C(=O)[C@@H](CC(=O)NCc2ccc(OC)c(OC)c2)C[C@@]2(C(=O)OC)C1=C[C@H](C(C)(C)C)O[C@@H]2C`?
Wnt bcat act: -16; HIV Env fusion: 70*

Results for CC(C)NC(=O)N(C)C[C@@H]1Oc2ccc(NC(=O)Nc3ccc4c(c3)OCO4)cc2C(=O)N([C@@H](C)CO)C[C@H]1C ?
miR-122 sensor: 1[16.7 µM]; esBAF inh: -1

How did COc1ccc(-n2ncc3c(NCc4cccnc4)ncnc32)cc1 do in these assays?
Wnt bcat act: 43*; miR-122 sensor: 9; esBAF inh: 55*; MITF TRPM1 HTS: 68; HIV Env fusion: -50

What do the screens show for `C[C@@H]1CN([C@@H](C)CO)C(=O)c2cc(NS(C)(=O)=O)ccc2O[C@@H](C)CCCCO[C@@H]1CN(C)C(=O)NC1CCCCC1`?
miR-122 sensor: 5[16.7 µM]; esBAF inh: 7; HIV Env fusion: -8[16.7 µM]

What do the screens show for `O=C(CSc1nc2ccccc2s1)N1CCCCC1`?
Wnt bcat act: 19; miR-122 sensor: -5; esBAF inh: 82*; MITF TRPM1 HTS: 74
